Values without a mark were called inactive. Calls follow the shape of the dose curve; as a rule, active = well fitted curve in the direction sought with a large enough effect; inconclusive = small, poorly fitted or top-dose-only effect, or effect the other way, or another doubt; inactive = no such curve, though single readings can be large or run the other way. Residues, ends and D or L forms follow the SMILES beside them. *: point of attachment. Cbz = O=C(OCc1ccccc1)*
experiment: qHTS of Nrf2 Activators: LOPAC Validation (AID 624149); conditions: Nrf2/ARE reporter cell assay; series mostly up to 46.1 µM; activation: at the top concentration; also: 0% is about no effect
Description: Many diseases have some form of oxidative stress injury and ties to inflammation, causing a host of problems for the patient. The antioxidant response element (ARE) plays an important role in alleviating the harmful effects of oxidative stress. The antioxidant response element (ARE) is a transcriptional regulatory element involved in the activation of genes coding for a number of antioxidant proteins and detoxifying enzymes. These enzymes work in concert to protect tissues from oxidative insults and chemical toxicities in human hepatocytes and immune cells. The protective effects of ARE activation are primarily triggered through Nrf2 (NF-E2-related factor) binding to and activating AREs. It is known that Nrf2 controls the production of over 250 antioxidant and detoxification proteins (Hu et al., 2006), thereby protecting tissues by increasing cellular antioxidant content and suppressing inflammatory signaling pathways. The transcription factor Nrf2 is a central link between oxidative chemicals, such as phenolic antioxidants and electrophilic compounds, and the activation of ARE. Nrf2 levels are constitutively low as a consequence of its interaction with Keap1, which targets its degradation (Zipper and Mulcahy, 2002). Electrophiles react with key cysteine residues in Keap1, releasing Nrf2 and allowing its translocation to the nucleus. Once within the nucleus, Nrf2 complexes with coactivators such as p300, and binds to the AREs to induce gene transcription of cytoprotective enzymes, resulting in the prevention of toxicity. Activation of Nrf2 protects tissues by increasing cellular antioxidant content and suppressing inflammatory signaling pathways. Identifying novel and potent Nrf2 activators by using the AREc32 cell line to detect ARE activation by small molecules will lead to the identification and development of probes to study protective pathways in multiple tissues. These specific probes are essential to study the ARE pathway, and eventually to determine whether this pathway does activate genes that could protect against a host of diseases, including cardiovascular diseases, obesity, diabetes, Alzheimer's, and Parkinson's disease.
This project's aim is to identify novel and potent Nrf2 activators by using the AREc32 cell line to detect ARE activation by small molecules, which will lead to the identification and development of probes to study the ARE pathway.
NIH Chemical Genomics Center [NCGC]
NIH Molecular Libraries Probe Centers Network [MLPCN]
Assay Submitter (PI): Curtis Klaassen, University of Kansas Medical Center
5 uL of 1000 cells/well of AREc32_Fluc cells are seeded into 1536-well plate in OPTI-MEM medium with 5% FBS. The plates are incubated overnight at 37 deg C with 5% CO2. Then through pin tool transfer, 23 nL of compounds are added to each well before a 24 hr incubation at 37 deg C with 5% CO2. After the addition of 2.5 uL of Steady-Glo. the plates are kept at RT for 30 min, before they are read on the ViewLux

SMILES | activation [%]
O=C(O)C1CCNCC1 | -0.928
OC[C@H]1O[C@H](n2cnc3c(N[C@H]4CCC[C@@H]4O)ncnc32)[C@H](O)[C@@H]1O | -2.25
CC1=C(C(=O)O)N2C(=O)[C@@H](NC(=O)C(N)C3=CCC=CC3)[C@H]2SC1 (stereo not given in full) | -1.75
Cc1cccc(C)c1OCC(N)C(C)C (stereo not given) | -2.27
O=c1cc(-c2ccccc2)[nH]c2nc(Cl)ccc12 | -0.209
O=C(O)C1CCCNC1 (stereo not given) | 0.559
N[C@H](C(=O)O)[C@H](Cc1ccccc1)C(=O)O | -1.7
Cc1cccc(C2CN(C)CCc3c2cc(O)c(O)c3Cl)c1 (stereo not given) | -1.93
CC(N)(C(=O)O)c1ccc(C(=O)O)cc1 (stereo not given) | -0.777
CCCN(CCc1ccccc1)C1CCc2c(O)cccc2C1 (stereo not given) | -2.37
NCCCCN | -1.07
COc1ccccc1N1CCN(CCCCN2C(=O)c3ccccc3C2=O)CC1 | -1.08
NC/C=C\C(=O)O | -2.21
NCCCNCCCCNCCCN | 0.75
Cn1cc(C(=O)OCC2CCN(CCNS(C)(=O)=O)CC2)c2ccccc21 | 6.84
COC(=O)C1=C(C)NC(C)=C([N+](=O)[O-])C1c1ccccc1C(F)(F)F (stereo not given) | -2.29
COc1ccccc1N1CCN(CCN(C(=O)c2ccc(F)cc2)c2ccccn2)CC1 | -2.33
CCC1(O)CC2CN(CCc3c([nH]c4ccccc34)[C@@](C(=O)OC)(c3cc4c(cc3OC)N(C)C3[C@]45CCN4CC=C[C@@](CC)([C@@H](OC(C)=O)[C@]3(O)C(=O)OC)[C@H]45)C2)C1 (stereo not given in full) | 1.07
CCCCCCC(=O)OC1CC(C)(C)NC(C)(C)C1 | -1.68
CC(C)[C@H](NC(=O)OCc1ccccc1)C(=O)N[C@H](C=O)Cc1ccccc1 (Cbz-Val-Phe-aldehyde) | 1.25

SMILES | activation [%]
CC[C@@H]1Cc2cc(O)ccc2C2=C1c1ccc(O)cc1C[C@H]2CC | -1.82
CC1=C(/C=C/C(C)=C/C=C/C(C)=C\C(=O)O)C(C)(C)CCC1 | -0.789
O=c1ccn([C@@H]2O[C@H](COP(=O)(O)OP(=O)(O)O)[C@@H](O)[C@H]2O)c(=O)[nH]1 | 0.789
NCCC1CCCC(CCN)N1 (stereo not given) | -1.91
COc1ccc(CCN(C)CCc2ccc(OC)c(OC)c2)cc1OC | -2.54
CCCCCCCCCCCCCCCCCCOC[C@H](COP(=O)([O-])OCC[N+](C)(C)C)OC | -2.29
N=C(N)c1ccc(OCCCCCOc2ccc(C(=N)N)cc2)cc1 (tested in a mixture with another compound) | -2.09
CCN1C(=O)C=CC1=O | -1.51
NC1CONC1=O (stereo not given) | 0.734
C=CCN1CCc2cc(O)c(O)cc2C(c2ccccc2)C1 (stereo not given) | -2.35
O=c1[nH]c2cc(Cl)ccc2c(O)c1-c1ccc(Oc2ccccc2)cc1 | -1.2
CCCCCCCC/C=C\CCCCCCCC(=O)NCCc1ccc(O)c(O)c1 | 1.81
Nc1ncnc2c1nc(Sc1ccc(Cl)cc1)n2[C@H]1OC2COP(=O)(O)O[C@@H]2C1O (stereo not given in full) | -1.94
Nc1ccc(CCNc2ncnc3c2ncn3C2OC(CO)C(O)C2O)cc1 (stereo not given) | -1.25
C=C1C[C@@]23CC[C@H]4[C@@](C)(CCC[C@@]4(C)C(=O)OC4OC(CO)C(O)C(O)C4O)[C@@H]2CC[C@]1(OC1OC(CO)C(O)C(O)C1OC1OC(CO)C(O)C(O)C1O)C3 (stereo not given in full) | 0.407
CC1CCN=C(N)S1 (stereo not given) | -1.51
Oc1ccc(Cn2cc[nH]c2=S)cc1 | 0.921
COc1ccc(CCn2nnnc2C2(c3ccc(C)cc3)CC2)cc1 | -2.04
COc1cc(N)c(Cl)cc1C(=O)OCCN1CCCCC1 | -0.803
Nc1ncnc2c1c(-c1ccc(Oc3ccccc3)cc1)cn2C1CCCC1 | 7.41
